Methyltransferases = Primary Screen for Target Class Profiling of Small Molecule Inhibitors of Methyltransferases | purified enzyme, MTase-Glo SAH luminescence; stronger effect = lower value | calls only at 40 µM | actives 3.9% (n = 25,000) | AID 1745853, 2022; call rule not given here
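Each enzyme was reacted with SAM and its substrate, with compounds tested once at 40 uM; SAH formed was read by MTase-Glo luminescence.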
Calls only; i = inactive; + = active, no number; ! = repeats disagree. The sample as a whole holds a higher share of hits than the screen did.

SMILES | Methyltransferases
COc1ccc(NC(=O)N2Cc3ccccc3-n3cccc3C2c2ccc(SC)cc2)c(OC)c1 (centres undefined) | i
COc1cc(OC)c(NC(=O)N2Cc3ccccc3-n3cccc3C2C)cc1Cl (centres undefined) | i
CC1C/C=C/C(O)C(O)CC/C=C/c2cc(O)cc(O)c2C(=O)O1 (centres undefined) | i
COC(=O)c1cccc(NC(=O)N2Cc3ccccc3-n3cccc3C2c2ccc(Cl)cc2)c1 (centres undefined) | i
CCc1nn(C)c(C(=O)NCc2ccc(Oc3ccc(C)cc3)cc2)c1Cl | i
Cc1ccc(CNC(=O)N2Cc3ccccc3-n3cccc3C2c2cccs2)cc1 (centres undefined) | i
Cc1o[nH]c(=O)c1CC(N)C(=O)O (centres undefined) | i
COC(=O)CCNC(=O)N1Cc2ccccc2-n2cccc2C1c1ccc(N(C)C)cc1 (centres undefined) | i
CCCN(CCC)[C@H]1CCc2c(F)ccc(O)c2C1 | i
Cc1c(Cl)cccc1NC(=O)N1Cc2ccccc2-n2cccc2C1C (centres undefined) | i
Cc1ccc(C2c3cccn3-c3ccccc3CN2C(=O)NCc2ccco2)cc1 (centres undefined) | i
CCOC(=O)c1ccccc1NC(=O)N1Cc2ccccc2-n2cccc2C1c1ccccc1Cl (centres undefined) | i
COC(=O)CCNC(=O)N1Cc2ccccc2-n2cccc2C1c1ccc(OC)cc1 (centres undefined) | i
CC1c2cccn2-c2ccccc2CN1C(=O)Nc1cccc(Cl)c1 (centres undefined) | i
N#C/C(=C/c1ccc(O)c(O)c1)C(N)=S | +!
COC1CC(O[C@H]2CC[C@]3(C)C4CC[C@]5(C)[C@@H](C6=CC(=O)OC6)[C@@H](OC(C)=O)C[C@]5(O)C4CC[C@@H]3C2)OC(C)C1O (some centres undefined) | i
Cc1cn(C[C@H](N)C(=O)O)c(=O)n(Cc2cc(-c3ccccc3)sc2C(=O)O)c1=O | i
C=C(CO)C(=O)O[C@H]1CC(=C)[C@@H]2C[C@H](O)C(=C)[C@@H]2[C@H]2OC(=O)C(=C)[C@@H]21 | +
Cc1nnc2n1-c1sc(CCc3ccc(CC(C)C)cc3)cc1C(c1ccccc1Cl)=NC2C (centres undefined) | +
CN(C)CCNC(=O)C1CNCC12CCOCC2 (centres undefined) | i
CCOc1ccc(C2c3cccn3-c3ccccc3CN2C(=O)NCCC(=O)OC)cc1 (centres undefined) | i
COC1C(O)C(OC2CCC3(C=O)C(CCC4C3CCC3(C)C(C5=CC(=O)OC5)CCC43O)C2)OC(C)C1OC1OC(CO)C(O)C(O)C1O (centres undefined) | i
CCc1ccccc1NC(=O)N1Cc2ccccc2-n2cccc2C1CC (centres undefined) | i
C[C@H](Nc1ncnc2nc[nH]c12)c1nc2ccc(F)cc2c(=O)n1-c1ccccc1 | i
CCCCCOc1cc2c(cc1-c1cc(/C=C/C(=O)O)ccc1O)C(C)(C)CCC2(C)C | +
SMILES | Methyltransferases
CCCN(CCC)[C@@H]1CCc2ccc(O)cc2C1 | i
CC(C)NC(=O)N1Cc2ccccc2-n2cccc2C1c1ccc(Cl)cc1 (centres undefined) | i
O=C(Nc1ccc(F)cc1F)N1Cc2ccccc2-n2cccc2C1c1cc(F)cc(F)c1 (centres undefined) | i
N#C[C@@H](O[C@@H]1O[C@H](CO[C@@H]2O[C@H](CO)[C@@H](O)[C@H](O)[C@H]2O)[C@@H](O)[C@H](O)[C@H]1O)c1ccccc1 | i
C[C@H]1CCCC(=O)CCC/C=C/c2cc(O)cc(O)c2C(=O)O1 | +
CC(C)C1c2cccn2-c2ccccc2CN1C(=O)Nc1ccc(Cl)cc1 (centres undefined) | i
CC(N)Cc1c[nH]c2ccccc12 (centres undefined) | i
Cc1[nH]nc2ccc(-c3cncc(OC[C@@H](N)Cc4c[nH]c5ccccc45)c3)cc12 | +
CCCN1CC[C@@H]2c3cc(O)ccc3CC[C@@H]21 | +
COc1ccccc1NC(=O)N1Cc2ccccc2-n2cccc2C1C (centres undefined) | i
c1ccc(C2(c3ccccc3)CC2C2=NCCN2)cc1 (centres undefined) | i
CCOCCCNC(=O)N1Cc2ccccc2-n2cccc2C1c1ccccc1 (centres undefined) | i
COc1cc(NC(=O)N2Cc3ccccc3-n3cccc3C2c2ccccc2)cc(OC)c1 (centres undefined) | i
CN(C)c1cc2c(cc1Sc1nc3c(N)nccc3n1CCNCC(C)(C)C)OCO2 | +
C/C=C(/C)C(=O)O[C@H]1C(C)=C2[C@H]([C@@H]1OC(=O)CCCCCCC)[C@@](C)(OC(C)=O)C[C@H](OC(=O)CCC)[C@@]1(O)[C@H]2OC(=O)[C@@]1(C)O | i

From PubChem BioAssay
